The term AC50 denotes the midpoint of the concentration-response curve, whichever way the signal moves.

The results in this text go back to PubChem BioAssay (NCATS).

SMILES strings stand for the structures. Calls of active or inactive are those of the source. Calls follow the shape of the full dose curve.

The conditions of this assay: Ebola virus entry assay, ratio channel readout.
With `Cc1nnc(SCC2=C(C(=O)O)N3C(=O)[C@@H](NC(=O)Cn4cnnn4)[C@H]3SC2)s1`, the outcome was inactive.

On to `COc1cccc2c1C(=O)c1c(O)c3c(c(O)c1C2=O)C[C@@](O)(C(C)=O)C[C@H]3O[C@H]1C[C@H](N)[C@H](O)[C@H](C)O1`, for which the concentration at half-maximal activity (AC50) was 5.63 µM (active).

On to `CC(NC(C)(C)C)C(=O)c1cccc(Cl)c1` (stereo unspecified), for which the outcome was inactive.

`CCOC(=O)C1=C[C@@H](OC(CC)CC)[C@H](NC(C)=O)[C@@H](N)C1`: the result was inactive.

On to `CCC1(C)CC(=O)NC1=O` (stereo unspecified), for which the outcome was inactive.

Take `NC(N)=NC(=O)Cc1c(Cl)cccc1Cl`: the result was inactive.

With `O=C(O)CCCc1ccc(N(CCCl)CCCl)cc1`, the result was inactive.

Turning to `CCOc1cc(CC(=O)N[C@@H](CC(C)C)c2ccccc2N2CCCCC2)ccc1C(=O)O`, the outcome was inactive.

Regarding `NS(=O)(=O)c1cc(C2(O)NC(=O)c3ccccc32)ccc1Cl` (stereo unspecified), the outcome was inactive.

For `Nc1ccn([C@@H]2CS[C@H](CO)O2)c(=O)n1`, the outcome was inactive.

For the compound `CO[C@@]1(NC(=O)Cc2cccs2)C(=O)N2C(C(=O)O)=C(COC(N)=O)CS[C@@H]21`, the outcome was inactive.

`Nc1nc(/C(=C/CC(=O)O)C(=O)N[C@@H]2C(=O)N3C(C(=O)O)=CCS[C@H]23)cs1`: the outcome was inactive.

Regarding `C[C@]12CC[C@@H]3c4ccc(OC(=O)N(CCCl)CCCl)cc4CC[C@H]3[C@@H]1CC[C@@H]2OP(=O)(O)O`, the result was inactive.

Turning to `O=C1[O][Bi][O]c2ccccc21`, the outcome was inactive.

With `CC(=O)S[C@@H]1CC2=CC(=O)CC[C@]2(C)[C@H]2CC[C@@]3(C)[C@@H](CC[C@@]34CCC(=O)O4)[C@H]12`, the result was inactive.

Consider `CCCC(C)(COC(N)=O)COC(N)=O`, for which the outcome was inactive.
